Reference: PubChem BioAssay
Activity calls are given as the source filed them.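 The calls were made as follows, unless noted: active = visual image review flags a hit and inhibition of aggregation exceeds 20%; inconclusive = visual hit but inhibition at or below 20%; inactive = no hit on visual image review.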

Columns and labels:
[1] = inhibitors of TNFa-induced NFkB p65 translocation, primary screen, imaging, HUVEC, MLSMR starter and 10KST1 sets (AID 438;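 active = inhibition above 20% together with a positive visual image hit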;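 also: compound added about 3h40 before a 20 min TNFalpha stimulation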;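 as to inhibition: signal is the nuclear over cytoplasmic p65 intensity ratio per well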); conditions: HUVEC TNFa-induced p65 nuclear translocation; cell count: measured here: nuclei count (cytotoxicity indicator), at 2.08 µM; inhibition: at 2 µM, stronger effect = higher value, 0% TNFa-plus-vehicle, 100% no-TNFa wells
[2] = inhibitors of mutant huntingtin aggregation, primary screen, imaging, exon1htt(103Q)mCFP cells, high-content imaging (AID 483); conditions: exon1htt(103Q)mCFP cell line, aggregate imaging, at 2 µM; inhibition of aggregation: stronger effect = higher value; nuclei count: measured here: cell count, toxicity;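 also: compound exposure lasted 3 days before fixation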;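 as to nuclei count: percent of the per-plate median nuclei count of sample wells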
[3] = inhibitors of E-selectin induction by TNFa, primary screen, imaging, HUVEC, immunofluorescence, MLSMR starter and 10KST1 sets (AID 487;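 active = visually confirmed hit in the image check and inhibition above 20%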;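 as to inhibition: signal is fraction of cell area covered by stained E-selectin grains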;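 as to nuclei count: 100% = median nuclei count of all wells on the same plate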); conditions: HUVEC TNFalpha-induced E-selectin immunofluorescence imaging, at 2 µM; inhibition: stronger effect = higher value; nuclei count: measured here: cell number, toxicity
[4] = target: Voltage-gated potassium channel subunit beta-2 (Rattus norvegicus) (UniProt P62483); experiment: KvBeta enzyme negative modulators, primary screen, biochemical, NADPH fluorescence (AID 622;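 active = fluorescence slope higher than the sample average by over 3 SD, cut at about -0.22 in these data, passing the limit was not always enough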;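 also: slope of raw intensity against log time taken from 70 to 1610 s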); conditions: recombinant KvBeta, 4-cyanobenzaldehyde reduction, at 10 µM, stronger effect = higher value
Sequence of Voltage-gated potassium channel subunit beta-2 (Rattus norvegicus) (P62483 whole entry, looked up): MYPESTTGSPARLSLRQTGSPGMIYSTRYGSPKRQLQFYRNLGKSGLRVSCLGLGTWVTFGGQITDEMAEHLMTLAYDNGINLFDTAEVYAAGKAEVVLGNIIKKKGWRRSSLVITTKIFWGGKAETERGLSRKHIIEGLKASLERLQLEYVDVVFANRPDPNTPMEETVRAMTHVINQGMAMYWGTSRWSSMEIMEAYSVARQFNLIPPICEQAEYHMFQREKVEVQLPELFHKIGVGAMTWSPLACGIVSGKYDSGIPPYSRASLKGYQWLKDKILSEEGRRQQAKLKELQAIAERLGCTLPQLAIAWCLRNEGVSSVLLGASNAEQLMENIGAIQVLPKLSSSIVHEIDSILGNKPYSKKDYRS

[5] = target: Voltage-gated potassium channel subunit beta-2 (Rattus norvegicus) (UniProt P62483); experiment: KvBeta positive modulators, primary screen, biochemical, NADPH fluorescence (AID 623;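 active = NADPH fluorescence slope more negative than the mean of all samples by about 3 SD, 99.7% confidence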;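 also: fluorescence intensity change per second fitted from 20 to 320 s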); conditions: Recombinant KvBeta, NADPH fluorescence decrease slope, 10 min; at 10 µM; stronger effect = lower value
[6] = target: Alpha-2C adrenergic receptor (Homo sapiens) (UniProt P18825); experiment: modulators of alpha2C/GIRK thallium flux, primary screen, cell-based, HEK293 alpha2C/GIRK1/2 (AID 624;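 active = fluorescence slope after compound addition differing from the mean of all screened samples at 99.7% confidence, in either direction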;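 also: slope of fluorescence ratio to pre-addition baseline per second over 15 to 24 s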); conditions: thallium flux BTC fluorescence, at 10 µM, actives lie on both sides
Sequence of Alpha-2C adrenergic receptor (Homo sapiens) (P18825 whole entry, looked up): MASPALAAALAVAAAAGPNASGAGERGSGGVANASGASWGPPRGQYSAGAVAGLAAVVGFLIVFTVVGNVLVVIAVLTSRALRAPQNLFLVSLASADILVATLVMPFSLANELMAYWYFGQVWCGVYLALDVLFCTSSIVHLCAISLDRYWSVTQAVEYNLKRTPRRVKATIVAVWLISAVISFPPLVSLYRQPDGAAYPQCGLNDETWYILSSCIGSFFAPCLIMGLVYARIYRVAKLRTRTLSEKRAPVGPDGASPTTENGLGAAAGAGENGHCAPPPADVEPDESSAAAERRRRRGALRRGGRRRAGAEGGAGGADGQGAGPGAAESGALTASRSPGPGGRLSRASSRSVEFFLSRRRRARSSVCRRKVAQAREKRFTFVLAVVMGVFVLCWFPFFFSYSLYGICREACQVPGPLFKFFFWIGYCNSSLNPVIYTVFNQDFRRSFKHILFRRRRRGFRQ

[7] = inhibitors of Sendai virus-induced IRF3 signaling, primary screen, TLR/RLR signaling modifier project, cell-based, Sendai virus stimulus, luciferase, 10K MLSCN set (AID 602276;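 active = inhibition at or above 50% at 10 µM; inactive = inhibition below 50%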;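 also: firefly luciferase from ISG56 promoter only with Renilla not read in this screen; 0% = Sendai virus plus DMSO and 100% = medium plus DMSO without virus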); conditions: HEK293 RL24 IRF3 luciferase reporter, at 10 µM, stronger effect = higher value
[8] = inhibitors of poly I:C-induced TLR3 signaling, primary screen, cell-based, poly I:C stimulus, luciferase, 10K MLSCN set (AID 602277;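 active = inhibition of the reporter signal at or above 50%; inactive = inhibition below 50%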); conditions: HEK293-TLR3 RL24 IRF3 luciferase reporter, at 10 µM, stronger effect = higher value

Row | Compound | cell count [1] | inhibition [1] | inhibition of aggregation [2] | nuclei count [2] | inhibition [3] | nuclei count [3] | fluorescence slope [4] | NADPH fluorescence slope [5] | slope [6] | inhibition [7] | inhibition [8]
1 | O=C(CSc1nnc(Cn2c(=O)sc3ccccc32)n1-c1ccccc1)Nc1nccs1 | 645 | 1.8% (inactive) | 9.1% (inactive) | 110% | -7.4% (inactive) | 104% | -0.58 (inactive) | -2.9e-05 (inactive) | 0.00712 (inactive) | 2.86% (inactive) | 16.4% (inactive)
2 | Cc1ccc(S(=O)(=O)CC(=O)N2CCCCCC2)cc1 | 615 | 9.2% (inactive) | 17% (inactive) | 103% | -33% (inactive) | 112% | -0.504 (inactive) | -5.2e-05 (inactive) | 0.0061 (inactive) | -16.3% (inactive) | -15.4% (inactive)
3 | O=C(O)CCC1(C(=O)O)OCCc2ccccc21 (centres undefined) | 470 | 2.9% (inactive) | -4.2% (inactive) | 99.2% | -99.4% (inactive) | 118% | -0.599 (inactive) | -3.7e-05 (inactive) | 0.00588 (inactive) | 8.34% (inactive) | 17.4% (inactive)
4 | CN1CCN(c2nc(-c3ccncc3)nc3ccccc23)CC1 | 324 | -13.1% (inactive) | -19.7% (inactive) | 51.3% | -133% (inactive) | 120% | -0.41 (inactive) | -3.7e-05 (inactive) | 0.00562 (inactive) | 11.9% (inactive) | 15.9% (inactive)
5 | Cn1cccc1Cc1nnc(SCC(N)=O)n1-c1ccc(F)cc1 | 845 | 4.6% (inactive) | 15.1% (inactive) | 102% | -106% (inactive) | 125% | -0.569 (inactive) | -3.1e-05 (inactive) | 0.00615 (inactive) | 10.4% (inactive) | 24.3% (inactive)
6 | CC(=O)c1ccc(NC(=O)CSc2nnc(-c3ccoc3C)n2Cc2ccccc2)cc1 | 366 | -4.2% (inactive) | 5.2% (inactive) | 98.2% | -35.8% (inactive) | 99.5% | -0.432 (inactive) | -2e-09 (inactive) | 0.00468 (inactive) | -9.45% (inactive) | -12% (inactive)
7 | CC(C)(C)NC(=O)COC(=O)c1snc(C(=O)NC2CCCCC2)c1N | 236 | 13.3% (inactive) | 3.3% (inactive) | 99.5% | -55.6% (inactive) | 96.2% | -0.586 (inactive) | 2.8e-05 (inactive) | 0.00501 (inactive) | 9.79% (inactive) | -26% (inactive)
8 | O=C(CSc1nc2ccccc2[nH]1)c1ccc2c(c1)OCO2 | 673 | 2.4% (inactive) | -4% (inactive) | 102% | -2.6% (inactive) | 100% | -0.471 (inactive) | -1.2e-05 (inactive) | 0.00599 (inactive) | 18.8% (inactive) | -39.5% (inactive)
9 | O=C1c2ccccc2C(Nc2ccc3nc(-c4cccnc4)[nH]c3c2)N1Cc1ccco1 (centres undefined) | 493 | -9.4% (inactive) | 23.2% (inactive) | 90% | -24.3% (inactive) | 93.2% | -0.58 (inactive) | -3.1e-06 (inactive) | 0.00653 (inactive) | -7.53% (inactive) | -13.9% (inactive)
10 | C=CCn1c(COc2cccc(C)c2)nnc1SCC(=O)NC(=O)NCc1ccco1 | 365 | -10.6% (inactive) | 23.8% (inactive) | 86.7% | 6.1% (inactive) | 113% | -0.405 (inactive) | 3.1e-05 (inactive) | 0.00673 (inactive) | 16.1% (inactive) | 30.1% (inactive)
11 | Cc1ccc2c(c1)NC(=O)C(CC(=O)NCCCN1CCN(c3cc(Cl)ccc3C)CC1)O2 (centres undefined) | 640 | 4.1% (inactive) | -19% (inactive) | 82.6% | 8.8% (inactive) | 123% | -0.55 (inactive) | 3.4e-05 (inactive) | 0.00483 (inactive) | -15.5% (inactive) | -8.91% (inactive)
12 | COc1ccc2c(c1)CCc1cc(C(=O)N3CCN(c4ccc(N5CCOCC5)nn4)CC3)sc1-2 | 583 | 5.5% (inactive) | -28.1% (inactive) | 127% | -61.7% (inactive) | 114% | -0.499 (inactive) | -1.1e-05 (inactive) | 0.00712 (inactive) | 2.81% (inactive) | -42.5% (inactive)
13 | Cc1cc2ccccc2n1CCNC(=O)c1ccc(S(=O)(=O)N2CCOCC2)cc1 | 194 | 0.8% (inactive) | 14.3% (inactive) | 93.1% | -41.3% (inactive) | 101% | -0.603 (inactive) | -1.9e-05 (inactive) | 0.00522 (inactive) | 13.5% (inactive) | 30% (inactive)
14 | O=C(CCC(=O)N(c1cccc(F)c1)C(C(=O)NC1CCCC1)c1ccncc1)Nc1cccnc1 (centres undefined) | 465 | 0.6% (inactive) | -8.2% (inactive) | 70.3% | -32.3% (inactive) | 108% | -0.5 (inactive) | -3.7e-05 (inactive) | 0.00449 (inactive) | 18.8% (inactive) | 20.4% (inactive)
15 | CC1CCc2nn(CC(=O)NCc3ccc(F)cc3)cc2C1 (centres undefined) | 919 | 1.2% (inactive) | -5.6% (inactive) | 112% | -72.4% (inactive) | 119% | -0.628 (inactive) | -3.4e-06 (inactive) | 0.00689 (inactive) | -0.348% (inactive) | 20.2% (inactive)
16 | Cc1[nH]nc2c1C(C1CC=CCC1)C(C#N)=C(N)O2 (centres undefined) | 424 | 6.7% (inactive) | -6.7% (inactive) | 99.5% | -127% (inactive) | 117% | -0.459 (inactive) | 8.5e-06 (inactive) | 0.00356 (inactive) | -0.754% (inactive) | 40.2% (inactive)
17 | O=C1CC(c2cccnc2)c2cc3c(cc2N1)OCO3 (centres undefined) | 451 | -1.2% (inactive) | -3.3% (inactive) | 104% | -79.3% (inactive) | 102% | -0.527 (inactive) | -6.9e-06 (inactive) | 0.00697 (inactive) | 0.756% (inactive) | 25% (inactive)
18 | CC(=O)c1ccc(NC(=O)CCc2c(C)nc3ncnn3c2C)cc1 | 363 | 0% (inactive) | 11.4% (inactive) | 103% | -31.1% (inactive) | 113% | -0.498 (inactive) | -2.9e-05 (inactive) | 0.00573 (inactive) | -9.29% (inactive) | -11.6% (inactive)
19 | CCCCOC(=O)C1=C(C)Nc2ncnn2C1c1cccc(OC)c1OC (centres undefined) | 655 | 12.8% (inactive) | -20.9% (inactive) | 113% | -71.2% (inactive) | 111% | -0.403 (inactive) | -4e-05 (inactive) | 0.00417 (inactive) | 12.8% (inactive) | 9.22% (inactive)
